This note sets out measurements from PubChem BioAssay.

Active and inactive are the calls of the source.

Assay [1] has as its system Plasmodium falciparum Sir2 (PF13_0152, Sir2A). Briefly: Plasmodium falciparum Sir2A binding compounds – biochemical, small-molecule microarray, 635 nm fluorescence, primary screen (AID 1098).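 Note: score merges spot fluorescence intensity with its signal-to-noise ratio.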 The settings on record: fluorescence 635 nm, higher = more signal.
Assay [2] can be described thus: probe aDKK1 binding to arrayed compounds – biochemical, biotinylated probe, 635/667 nm fluorescence, primary screen (AID 1099).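 Note: score merges 667nm spot fluorescence with signal to noise across triplicate slides; reference of the scale not given here.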 The conditions noted are these: small-molecule microarray, higher = more signal.
Assay [3] in a line: probe aCHRDL2 binding to arrayed compounds – biochemical, biotinylated probe, 635/667 nm fluorescence, primary screen (AID 1100). The settings on record: small-molecule microarray, higher = more signal.
Assay [4] can be described thus: change in splice reporter luminescence, either direction, cell-based, HEK293, spliceosome inhibition project, primary screen (AID 1101).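 Note: HEK293 cells carrying a splicing-competent luciferase reporter gene; test concentration not given here.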 The settings on record: HEK293 splicing luciferase reporter, 24 h, higher = more signal, called active from +8 up or from −8 down.
In assay [5] the target is Fibroblast growth factor 10 (Homo sapiens) (UniProt O15520). Briefly: compounds binding fibroblast growth factor 10 – biochemical, small-molecule microarray, 635 nm fluorescence, primary screen (AID 1102). The settings on record: FGF10 binding, fluorescence 635 nm, higher = more signal.
The test system of assay [6] is glycogen synthase kinase-3 (GSK3A per assay name; protocol says GSK3B). Briefly: compounds binding glycogen synthase kinase-3 – biochemical, small-molecule microarray, 635 nm fluorescence, GSK3A, primary screen (AID 1103). Note: the record names both GSK3A and GSK3B. The conditions noted are these: fluorescence 635 nm, higher = more signal.
In assay [7] the target is Epidermal growth factor receptor (Homo sapiens) (UniProt P00533). Briefly: compounds binding epidermal growth factor receptor – biochemical, small-molecule microarray, 635 nm fluorescence, primary screen (AID 1104).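 Note: score merges 667 nm emission intensity with spot signal to noise over triplicate slides.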 The conditions noted are these: EGFR binding, higher = more signal.
The target of assay [8] is Follistatin-related protein 3 (Homo sapiens) (UniProt O95633). Nature of the assay: compounds binding follistatin-related protein 3 – biochemical, small-molecule microarray, 635 nm fluorescence, primary screen (AID 1105).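 Note: score merges emission near 667 nm and signal to noise per printed spot across three slides.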 The settings on record: FSTL3 binding, higher = more signal.
The target of assay [9] is Dickkopf-related protein 1 (Homo sapiens) (UniProt O94907). Nature of the assay: small molecules binding DKK1 protein – biochemical, small-molecule microarray, 635 nm fluorescence scan, primary screen (AID 1106).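 Note: score merges emission near 667 nm with signal to noise over three replicate slides.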 The conditions noted are these: higher = more signal.
Assay [10] concerns Inhibin beta A chain (activin A). Briefly: small molecules binding activin A – biochemical, small-molecule microarray, 635 nm fluorescence scan, primary screen (AID 1107).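 Note: mouse activin A protein probed at 4.33 µg/mL on printed slides; score merges bound-protein fluorescence near 667 nm with spot signal-to-noise.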 The settings on record: INHBA, higher = more signal.

Chain of Follistatin-related protein 3 (Homo sapiens) (O95633 whole entry, looked up): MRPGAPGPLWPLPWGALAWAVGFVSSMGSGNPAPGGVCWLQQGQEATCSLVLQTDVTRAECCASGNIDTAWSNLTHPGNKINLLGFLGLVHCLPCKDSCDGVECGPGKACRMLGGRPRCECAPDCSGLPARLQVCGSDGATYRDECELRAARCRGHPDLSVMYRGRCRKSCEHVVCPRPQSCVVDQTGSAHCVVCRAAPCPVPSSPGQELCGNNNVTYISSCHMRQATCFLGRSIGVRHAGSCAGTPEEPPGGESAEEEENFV
Chain of Epidermal growth factor receptor (Homo sapiens) (P00533 whole entry, looked up): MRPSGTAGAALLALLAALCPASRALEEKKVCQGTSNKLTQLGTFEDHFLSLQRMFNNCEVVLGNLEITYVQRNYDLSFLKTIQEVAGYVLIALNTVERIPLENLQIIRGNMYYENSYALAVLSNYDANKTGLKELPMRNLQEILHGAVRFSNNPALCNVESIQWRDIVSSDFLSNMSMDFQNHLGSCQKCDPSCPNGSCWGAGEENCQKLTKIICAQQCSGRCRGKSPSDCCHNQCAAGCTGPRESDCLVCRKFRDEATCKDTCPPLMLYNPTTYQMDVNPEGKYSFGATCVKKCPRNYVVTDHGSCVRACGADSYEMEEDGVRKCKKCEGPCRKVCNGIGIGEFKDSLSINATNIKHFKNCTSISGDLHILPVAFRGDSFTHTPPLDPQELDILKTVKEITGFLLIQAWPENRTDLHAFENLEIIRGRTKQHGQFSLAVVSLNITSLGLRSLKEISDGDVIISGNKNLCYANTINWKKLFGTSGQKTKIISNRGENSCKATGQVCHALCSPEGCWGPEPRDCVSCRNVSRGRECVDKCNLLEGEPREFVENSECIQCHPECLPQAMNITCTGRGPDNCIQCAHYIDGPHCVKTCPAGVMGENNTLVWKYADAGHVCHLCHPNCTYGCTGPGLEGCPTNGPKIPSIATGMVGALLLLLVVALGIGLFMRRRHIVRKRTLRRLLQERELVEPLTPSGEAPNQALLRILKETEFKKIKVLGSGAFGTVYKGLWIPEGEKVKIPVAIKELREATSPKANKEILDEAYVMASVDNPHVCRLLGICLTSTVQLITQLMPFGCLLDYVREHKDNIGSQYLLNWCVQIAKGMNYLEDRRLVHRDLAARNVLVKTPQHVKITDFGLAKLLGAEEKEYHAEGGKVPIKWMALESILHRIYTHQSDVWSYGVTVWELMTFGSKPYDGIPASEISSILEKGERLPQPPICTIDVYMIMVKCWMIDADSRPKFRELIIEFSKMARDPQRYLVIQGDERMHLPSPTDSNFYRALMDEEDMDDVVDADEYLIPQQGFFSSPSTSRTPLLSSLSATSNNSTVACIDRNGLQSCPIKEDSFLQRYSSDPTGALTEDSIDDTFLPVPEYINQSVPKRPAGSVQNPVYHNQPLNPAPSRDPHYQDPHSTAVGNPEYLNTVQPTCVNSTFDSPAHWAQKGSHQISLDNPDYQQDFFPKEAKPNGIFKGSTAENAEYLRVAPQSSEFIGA
Chain of Dickkopf-related protein 1 (Homo sapiens) (O94907 whole entry, looked up): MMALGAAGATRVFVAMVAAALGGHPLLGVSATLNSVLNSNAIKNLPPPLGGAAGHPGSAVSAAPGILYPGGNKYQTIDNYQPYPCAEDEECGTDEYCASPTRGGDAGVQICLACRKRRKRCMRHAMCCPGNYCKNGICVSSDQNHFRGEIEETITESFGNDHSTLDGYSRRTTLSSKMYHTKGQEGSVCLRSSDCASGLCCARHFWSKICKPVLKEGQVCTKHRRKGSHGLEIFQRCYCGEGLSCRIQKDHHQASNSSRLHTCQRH
Chain of Fibroblast growth factor 10 (Homo sapiens) (O15520 whole entry, looked up): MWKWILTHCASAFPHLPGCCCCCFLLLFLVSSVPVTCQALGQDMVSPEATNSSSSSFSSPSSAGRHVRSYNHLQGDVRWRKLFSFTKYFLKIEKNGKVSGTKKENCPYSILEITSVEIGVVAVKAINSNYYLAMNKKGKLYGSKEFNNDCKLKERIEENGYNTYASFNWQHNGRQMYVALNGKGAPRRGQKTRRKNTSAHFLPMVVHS

As for `C=CCOC(=O)[C@H]1[C@@H]2C(=O)O[C@@H](c3ccccc3)[C@@H](c3ccccc3)N2[C@@H](c2ccc(OCCOC(=O)[C@@H]3C[C@@H]4C(=O)N[C@@H](CCCCN(C)C)C(=O)N4[C@@H]3c3ccc(O)cc3)cc2)[C@]12C(=O)Nc1ccc(I)cc12`, the composite z-score in assay [1] is 1.04; in assay [2], 0.26; in assay [3], -0.0178; in assay [5], 0.735; in assay [6] it was 1.32; in [7], 0.537. Further, the composite z-score in assay [8] is 1.08; in [9] it was 1.06; in assay [10], -0.389. In addition, the z-score in assay [4] is -0.433 (inactive).

As to `CC(C)(C)OC(=O)CC[C@]1(C(=O)O)N=C(c2ccc(OCCCO)cc2)O[C@H]1c1ccccc1N=[N+]=[N-]`, the composite z-score in assay [1] is 1.34; in assay [2], 1.75; in [3], 1.11; in assay [5] it was 0.443; in assay [6], 0.581; in assay [7], -0.143. The composite z-score in [8] was 0.4; in assay [9], 0.0608; in assay [10] it was 0.977. Further, in [4], the z-score was 0.115 (inactive).

As for `C=CCN1C(=O)[C@]2(O[C@H](CCO)[C@@H]([Si](C)(C)c3ccc(OC)cc3)[C@@H]2C)c2cc(N3C(=O)c4cccc5cccc3c45)ccc21`, the composite z-score in assay [1] was 1.18; in [2], 0.0458; in assay [3], 0.151; in assay [5] it was 0.446; in assay [6], 0.398; in assay [7], -0.0841. The composite z-score is 0.286 in [8], -0.255 in assay [9] and 0.552 in [10]. The z-score in assay [4] is -2.45 (inactive).

As to `O=C1c2ccccc2[C@@]2(Cc3ccccc3N(CC(F)(F)F)C2=O)[C@H](c2ccc(CO)cc2)N1Cc1ccccc1Cl`, the composite z-score is 0.0888 in assay [1]; -0.237 in [2]; -0.524 in assay [3]; 0.466 in [5]; 0.612 in assay [6]; 0.509 in [7]. Further, the composite z-score in assay [8] turned out to be 0.725; in assay [9], 0.558; in assay [10], 0.531. For the same compound, in assay [4], the z-score was -0.311 (inactive).

With `COc1ccc([C@H]2OC[C@@H]3CC4(CC=CC4)C(=O)N32)cc1`, the composite z-score in assay [1] was 0.165; in [2], -0.231; in assay [3], -0.147; in [5], 0.93; in assay [6] it was 0.784; in assay [7], 1.04. Besides, the composite z-score was found to be 1.31 in assay [8], 1.42 in [9] and 1.25 in assay [10]. In [4], the z-score was -0.297 (inactive).

In the case of `COc1ccc(C(O)C2C=CC3C(=O)NC(=O)C3N2Nc2ccccn2)c2ccccc12` (stereo not given), the composite z-score is 0.157 in assay [1]; 0.046 in assay [2]; 0.108 in assay [3]; 0.392 in assay [5]; -0.39 in assay [6]; 0.307 in assay [7]. The composite z-score in assay [8] came to 0.16; in assay [9] it was 0.378; in [10] it was 0.804. Moreover, in [4], the z-score is 0.841 (inactive).

Consider `CC(CO)N1C(=O)[C@@H]2C3C(=O)OCCC/C=C\[C@H]3OC23C=CCN(c2ccc4ccccc4c2)C(=O)[C@@H]13` (stereo not given in full), for which the composite z-score in assay [1] is 0.0726; in assay [2], -0.146; in assay [3] it was 0.128; in assay [5] it was -1.01; in assay [6] it was -0.974; in [7], -1.04. The composite z-score in assay [8] was -0.718; in [9] it was -1.17; in [10], -0.107. For the same compound, in assay [4], the z-score is -0.317 (inactive).

Take `CN1C(=O)C2C=CC(C(O)c3ccccc3)N(Nc3ccccc3)C2C1=O` (stereo not given): the composite z-score is 1.54 in [1]; 0.754 in [2]; 1.13 in assay [3]; -0.678 in assay [5]; -0.415 in [6]; -1.32 in [7]. Moreover, the figures for the composite z-score in assay [8], in [9] and in assay [10] were -0.674, -1.22 and 0.918, respectively. For the same compound, the z-score in [4] was 1.03 (inactive).

As for `O=C1OCC=C[C@H]2OC34C=CCN(CCN5CCOCC5)C(=O)[C@H]3N(CCCO)C(=O)[C@@H]4[C@@H]12` (stereo not given in full), the composite z-score in assay [1] was 0.112; in assay [2], -0.218; in assay [3], -0.0654; in [5] it was -0.116; in assay [6], 0.394; in assay [7] it was -0.0604. For the same compound, the figures for the composite z-score in [8], in assay [9] and in [10] were 0.292, 0.163 and 0.715, respectively. Also, the z-score in assay [4] was -1.52 (inactive).

Take `C=CCNC(=O)[C@H]1[C@@H]2C(=O)O[C@@H](c3ccccc3)[C@@H](c3ccccc3)N2[C@@H](c2ccccc2OCCO)[C@]12C(=O)Nc1ccc(C#CC3=CCCCC3)cc12`: the composite z-score in assay [1] is 1.28; in assay [2] it was -0.22; in [3], 0.317; in [5], 1.27; in [6] it was 1.3; in assay [7], 0.48. The composite z-score was 1.24 in assay [8], 0.646 in [9] and 1.17 in assay [10]. The z-score in assay [4] was -2.23 (inactive).

On to `O=C1OCCC/C=C\[C@H]2OC34C=CCN(Cc5ccccc5)C(=O)[C@H]3N(CCCCCCO)C(=O)[C@@H]4C12` (stereo not given in full), for which the composite z-score in assay [1] was -0.0862; in assay [2], 0.227; in assay [3], 0.932; in [5] it was -0.942; in assay [6] it was -0.457; in assay [7], -1.69. For the same compound, the composite z-score in assay [8] is -1.27; in [9], -1.69; in assay [10] it was -0.546. Moreover, in assay [4], the z-score was -0.286 (inactive).

Regarding `CN(C)CCCC[C@@H]1NC(=O)[C@H]2C[C@@H](C(=O)NCCCCCNC(=O)CS)[C@@H](c3cccc(OCCO)c3)N2C1=O`, the composite z-score is 1.12 in [1]; -0.144 in assay [2]; 0.61 in assay [3]; 0.305 in assay [5]; 0.894 in assay [6]; 0.227 in [7]. Moreover, the composite z-score was 0.65 in assay [8], 0.459 in [9] and -0.0899 in [10]. The z-score in [4] is 0.515 (inactive).

Take `CCN(CC)c1ccc(N2CC=CC34O[C@@H]5/C=C\CCC(C)OC(=O)C5[C@H]3C(=O)N(C(CO)C(C)C)[C@@H]4C2=O)cc1` (stereo not given in full): the composite z-score in assay [1] is 0.492; in assay [2], -0.204; in [3], 0.0959; in assay [5], -0.709; in assay [6] it was -0.806; in assay [7], -0.532. For the same compound, the composite z-score in assay [8] is -1.1; in assay [9] it was -0.41; in assay [10] it was 1.15. Also, in assay [4], the z-score was -0.208 (inactive).

Regarding `C=CCC(OC(C)=O)[C@@H]1[C@@H](N(Cc2cccc3ccccc23)C(=O)c2ccc(-c3ccccc3)cc2)c2cc(OCCCO)ccc2N1C(=O)Cc1ccc(OC)cc1` (stereo not given in full), the composite z-score was 0.283 in assay [1]; -0.0675 in assay [2]; 0.0188 in [3]; 0.168 in assay [5]; 0.0341 in assay [6]; 0.23 in assay [7]. The values for the composite z-score in assay [8], in assay [9] and in [10] were 0.431, 0.0533 and 0.884, respectively. In addition, in assay [4], the z-score is -1.08 (inactive).
